CYP2C9 inh: inhibitors of human CYP2C9; P11712; AID 777; CYP2C9 Supersomes, luciferin-H conversion, luminescence; actives 20% (n = 96,000); inhibition, % at 5 µM;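 active = blocking of liver enzyme CYP2C9 beyond about 50% at 5 µM, limit read from the data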
Target sequence (P11712 whole entry, looked up): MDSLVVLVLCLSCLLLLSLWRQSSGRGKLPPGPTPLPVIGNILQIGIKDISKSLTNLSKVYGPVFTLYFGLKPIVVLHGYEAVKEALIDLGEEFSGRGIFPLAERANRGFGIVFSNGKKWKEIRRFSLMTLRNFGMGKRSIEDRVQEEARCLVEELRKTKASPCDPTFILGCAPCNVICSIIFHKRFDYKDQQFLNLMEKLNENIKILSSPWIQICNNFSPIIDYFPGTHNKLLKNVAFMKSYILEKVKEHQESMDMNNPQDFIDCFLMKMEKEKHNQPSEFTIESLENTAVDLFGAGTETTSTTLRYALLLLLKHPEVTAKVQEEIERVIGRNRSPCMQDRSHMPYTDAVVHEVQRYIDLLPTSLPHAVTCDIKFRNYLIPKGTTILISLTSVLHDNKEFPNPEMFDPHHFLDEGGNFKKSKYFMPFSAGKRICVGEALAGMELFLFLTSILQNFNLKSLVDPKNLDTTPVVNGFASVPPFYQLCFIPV
CYP2C9 activ: activators of human CYP2C9 | actives 1.4% (n = 96,000) | recombinant CYP2C9, luciferin-H conversion, luminescence; stronger effect = higher value; factor 1 = untreated enzyme, 0 = blocked | AID 1024 | P11712 | activation factor at 5 µM;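 active = activation factor of 2 or more for CYP2C9 at a 5 µM dose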;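 note: 0 = sulfaphenazole-blocked wells and 1 = vehicle-only wells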
CYP2C19 inhib: blocks human cytochrome P450 2C19. P33261. CYP2C19 Supersomes, luciferin-H EGE luminescence, 30 min. inhibition, % at 5 µM. actives 21% (n = 96,000). AID 778;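 active = CYP2C19 inhibition above a set limit at 5 µM in the primary screen, cut at about 50% in these data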;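 note: plate controls were negative control wells for no effect and 2.5 mM tranylcypromine positive control for full effect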
Cav32 inh: inhibitors of human Cav3.2 T-type calcium channel. actives 4% (n = 100,000). Cav3.2-expressing cells, Fluo-4 calcium fluorescence FDSS; stronger effect = lower value. AID 449739. B-score at 10 µM. O95180;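 active = single-dose well whose peak fluorescence ratio is a statistical outlier from its plate by either plate-standardised score or position-corrected B-score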
CYP2C19 activ: increases human CYP2C19 enzyme activity; recombinant CYP2C19, luciferin-H EGE luminescence; stronger effect = higher value; 0 = fully inhibited enzyme, 1 = untreated enzyme; activation factor at 5 µM; 96,000 tested, under 10 active; AID 1025;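 active = activation factor of at least 2 at 5 µM in the primary screen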;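 note: 0 = wells with 2.5 mM tranylcypromine and 1 = vehicle-only wells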
* marks the source's active call; other numbers are inactive results; x = no result shown. Rows were chosen to be rich in hits. Some 27% of all compounds tested hit in one or more screens of this group.

SMILES	CYP2C9 inh	CYP2C9 activ	CYP2C19 inhib	Cav32 inh	CYP2C19 activ
CCOC(=O)c1c(NC(=O)C2CCN(S(=O)(=O)c3cccs3)CC2)sc(C)c1C	35	0.7	39	x	0.6
Fc1ccc(/C=N/n2c(-c3cccs3)n[nH]c2=S)cc1	21	0.8	20	-0.27	0.8
COC(=O)C1=C(C)N(CCCC(=O)O)C(=O)NC1c1ccccc1OS(=O)(=O)c1ccc([N+](=O)[O-])cc1 (stereo not given)	x	x	x	1.1	x
Cc1cc(C(C)(C)C)cc(C)c1COC(=O)C1CCC(=O)N1 (stereo not given)	34	0.7	63*	-1.5	0.4
COc1ccc(CN2CCNC(=O)C2CC(=O)O)c(OC)c1 (stereo not given)	26	0.7	-11	0.17	1.1
CCn1c(SCC(=O)c2cccs2)nnc1-c1ccco1	13	0.9	76*	-0.43	0.2
CC1CCN(CC(O)COCCC23CC4CC(CC(C4)C2)C3)CC1 (stereo not given)	-7	1.1	32	-0.96	0.7
O=C(CSc1nnnn1-c1ccccc1)Nc1ccc(N2CCOCC2)c(Cl)c1	-3	1	1	0.055	1
CCOC(=O)N1CCC(N2C(=O)c3ccccc3C2Nc2ccc(Cl)cn2)CC1 (stereo not given)	58*	0.4	58*	-2.1	0.4
COC(=O)c1c(-c2cccs2)csc1NC(=O)CN1CCOCC1	96*	0	94*	0.12	0.1
CCc1cc2ccc(C)cc2nc1SCC(=O)c1ccc(NC(C)=O)cc1	92*	0.1	63*	-1.2	0.4
CCn1c2ccccc2c2cc(N=C3SC(CC(=O)Nc4ccccc4)C(=O)N3C)ccc21 (stereo not given)	87*	0.1	37	-0.44	0.6
CCCCN(C)S(=O)(=O)c1ccc(C(=O)Nc2nnc(-c3cccs3)o2)cc1	31	0.7	-8	x	1.1
Cc1cc2nc(C)c(Cc3ccccc3)c(=O)n2[nH]1	-125	2.3*	6	x	0.9
CC(C)NC(=O)c1ccccc1NC(=O)CCc1ccccc1	x	x	x	0.045	x
CCOc1ccc(N(CC(=O)Nc2ccc(C)c(C)c2)S(=O)(=O)c2c(C)noc2C)cc1	x	x	x	-4.9*	x
CC(C)C(=O)c1cn(CC(=O)NCc2ccc3c(c2)OCO3)c2ccccc12	x	x	x	-0.15	x
CCCCNC(=O)c1ccc2c(c1)ncn2C1CCCCC1	6	0.9	2	0.65	1
CCOC(=O)c1c(NC(=O)c2ccco2)n(C2CCCCC2)c2nc3ccccc3nc12	55*	0.5	-3	-2.8	1
Cc1ccc(N2CC(c3nc4ccccc4[nH]3)CC2=O)c(C)c1 (stereo not given)	x	x	x	0.15	x
CC1CCCCC1NC(=O)c1ccc(S(=O)(=O)N2CCCC2)cc1 (stereo not given)	20	0.8	6	0.18	0.9
Cn1c(N2CCOCC2)nc2c1c(=O)n(Cc1ccc(Cl)cc1)c(=O)n2C	x	x	x	0.66	x
c1ccc(-c2noc(-c3ccncc3)n2)nc1	25	0.7	68*	0.18	0.3
Cc1ccc(C(C(=O)NCc2ccco2)N(C(=O)Cn2nnc3ccccc32)c2ccccc2)o1 (stereo not given)	7	0.9	26	x	0.7
Cc1onc(-c2ccccc2Cl)c1C(=O)NCC(=O)O	-27	1.3	-12	0.42	1.1
SMILES	CYP2C9 inh	CYP2C9 activ	CYP2C19 inhib	Cav32 inh	CYP2C19 activ
CCNC(=O)Nn1c(C)nnc1C	-18	1.2	-16	0.49	1.2
CCOc1ccc(CNc2nc3ccccc3n2CCN2CCOCC2)cc1	x	x	x	1.6	x
COc1ccc(-c2nc(CSCC(=O)N3CCN(C4CCCCC4)CC3)c(C)o2)cc1OC	x	x	x	-0.44	x
CCCOc1ccccc1N/C(=N/c1nc(C)cc(C)n1)NC(=O)Nc1ccc(Cl)cc1	19	0.8	-3	-0.23	1
NC(=O)c1oc2ccccc2c1NC(=O)CCc1ccccc1	-124	2.2*	82*	-0.026	0.2
COc1ccc(C(=O)NC(=S)NNC(=O)Cc2cccs2)cc1	21	0.8	-4	-4.9*	1
CCCCN1C(=O)C(CC(=O)NCC)SC1=Nc1ccccc1 (stereo not given)	x	x	x	0.42	x
O=C(NCc1cccnc1)C1c2ccccc2C(=O)N1C1CCCCCC1 (stereo not given)	20	0.8	68*	x	0.3
O=C(O)CONC(=O)c1cc(OCC(F)(F)F)ccc1OCC(F)(F)F	-3	1	-1	0.16	1
N#CC1=C(N)N(c2ccccc2C#N)C2=C(C(=O)CCC2)C1c1ccsc1 (stereo not given)	62*	0.4	43	0.46	0.6
COc1cc(NC(=O)C2CCCN2S(=O)(=O)c2cccc3cccnc23)cc(OC)c1OC (stereo not given)	83*	0.2	-1	x	1
CNS(=O)(=O)c1cccc(C(=O)OCc2cc(Cl)cc3c2OCOC3)c1	-92	1.9	78*	-4.2*	0.2
Cc1ccc(NCc2nnc(SCCN3CCCCC3)n2CC2CCCO2)c(C)c1 (stereo not given)	-2	1	-9	1.5	1.1
CC1CCc2nc(NC(=O)CSc3nc4ccccc4o3)sc2C1 (stereo not given)	43	0.6	22	-0.69	0.8
Cc1ccc2c(CC(=O)N3CCN(S(=O)(=O)c4ccc5c(c4)OCCO5)CC3)coc2c1	72*	0.3	41	-5.6*	0.6
COCC(C)n1c(C)cc(C(=O)COC(=O)c2c(NC(C)=O)sc(C)c2C)c1C (stereo not given)	13	0.9	2	0.51	1
O=C1CC(Cc2ccccc2)C(=O)N1Cc1ccco1 (stereo not given)	0	1	38	0.76	0.6
OCc1ccccc1OCCOc1ccc(Cl)c2cccnc12	-113	2.1*	40	0.3	0.6
O=C(Cc1ccccc1)Nc1cccc(N2CCCC2)c1	77*	0.2	26	-0.12	0.7
O=C(c1ccc(Cl)c(Cl)c1)N(Cc1ccco1)c1ccc(O)cc1	98*	0	99*	-7.4*	0
CC(=O)c1c(C)[nH]c(C(=O)N2CCN(c3ccc(F)cc3)CC2)c1C	0	1	71*	0.95	0.3
COc1ccccc1CNC(=O)C(C)NS(=O)(=O)c1ccc(Br)cc1 (stereo not given)	x	x	x	0.049	x
O=C(NNC1=C(C(=O)C(F)(F)F)CCC1)c1ccccc1O	85*	0.2	26	-6.3*	0.7
Cc1cc(N2CCCCC2)nc(SCC(=O)c2ccccc2)n1	26	0.7	25	-4	0.8
CC(C)N(C(=O)COc1ccc(Br)cc1Cl)C(C)C	60*	0.4	94*	-5.5*	0.1
O=C(CCCNS(=O)(=O)c1cccc2nsnc12)NCc1ccccc1	-2	1	9	0.51	0.9
Cc1nn(CC(=O)NCc2ccccc2)c(=O)c2ccccc12	-169	2.7*	27	0.89	0.7
COC(=O)c1cc2occc2n1Cc1ccc(Cl)cc1	11	0.9	2	-1.5	1
CC(C)(C)n1nnnc1CN1C2CCC1CC(NC(=O)Nc1ccccc1)C2 (stereo not given)	53*	0.5	8	1.2	0.9
Cc1cccc(OCC(=O)Nc2ccc3c(c2)OCO3)c1C	-56	1.6	29	-3.4	0.7

Screening results: PubChem, several laboratories
